# From publication PMC8384837, “Expanding the binding specificity for RNA recognition by a PUF domain”
# How the values were obtained:
# Test in all cases: yeast three-hybrid, YBZ-1, SC-Leu-His + 0.5 mM 3-AT, 4 days
# Settings in all cases: tags: N-Gal4 AD-HA kept; label: inside an RPR1-promoter hybrid RNA with tandem MS2 sites; ssRNA
# PUM1 PUF domain R5-RHS = PUM1 PUF domain R5-RHS (Homo sapiens, UniProt Q14671 828-1176, C1007R;R1008H;Q1011S)
# In short: (§1)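 The interaction score is the logarithmic change in variant frequency from input to selection. It uses log2, with a pseudocount of 1 for absent variants, and frequencies came from PCR-amplified, Illumina-sequenced repeat regions. The libraries were Pumilio-1 PUF domains randomized at the three base-contacting residues per repeat, co-expressed with matching RNA elements in strain YBZ-1 (LexA–MS2 coat fusion, HIS3 reporter). Plating lasted four days on SC-Leu (input) or SC-Leu-His + 0.5 mM 3-AT (selection).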
# PUM1 PUF domain R5-KFS = PUM1 PUF domain R5-KFS (Homo sapiens, UniProt Q14671 828-1176, C1007K;R1008F;Q1011S)
# In short: as §1
# PUM1 PUF domain R5-RFQ = PUM1 PUF domain R5-RFQ (Homo sapiens, UniProt Q14671 828-1176, C1007R;R1008F)
# In short: as §1
# PUM1 PUF domain R4-CNV = PUM1 PUF domain R4-CNV (Homo sapiens, UniProt Q14671 828-1176, N971C;H972N;Q975V)
# In short: as §1
# PUM1 PUF domain R3-GPD = PUM1 PUF domain R3-GPD (Homo sapiens, UniProt Q14671 828-1176, C935G;R936P;Q939D)
# In short: as §1
# PUM1 PUF domain R3-SCR = PUM1 PUF domain R3-SCR (Homo sapiens, UniProt Q14671 828-1176, C935S;R936C;Q939R)
# In short: as §1
# PUM1 PUF domain R3-VRA = PUM1 PUF domain R3-VRA (Homo sapiens, UniProt Q14671 828-1176, C935V;Q939A)
# In short: as §1
# PUM1 PUF domain R6-MHR = target: T1, PUM1 PUF domain R6-MHR (Homo sapiens, UniProt Q14671 828-1176, N1043M;Y1044H;Q1047R)
# T1 sequence: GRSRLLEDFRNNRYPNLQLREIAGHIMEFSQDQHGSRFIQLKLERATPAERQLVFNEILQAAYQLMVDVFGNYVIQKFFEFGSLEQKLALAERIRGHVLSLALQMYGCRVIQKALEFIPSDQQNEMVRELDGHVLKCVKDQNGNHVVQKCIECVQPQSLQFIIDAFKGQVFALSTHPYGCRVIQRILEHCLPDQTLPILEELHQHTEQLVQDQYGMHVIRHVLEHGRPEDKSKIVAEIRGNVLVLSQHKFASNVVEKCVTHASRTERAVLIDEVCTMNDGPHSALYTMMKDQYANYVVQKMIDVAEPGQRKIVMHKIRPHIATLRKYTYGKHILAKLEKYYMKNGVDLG
# In short: as §1
# PUM1 PUF domain R5-DHC = PUM1 PUF domain R5-DHC (Homo sapiens, UniProt Q14671 828-1176, C1007D;R1008H;Q1011C)
# In short: as §1
# PUM1 PUF domain R4-NRN = PUM1 PUF domain R4-NRN (Homo sapiens, UniProt Q14671 828-1176, H972R;Q975N)
# In short: as §1
sequence,measurement,setting,value
GGCUAGAACUAGUGGAUCCCCCGGCGCCCGGCGGCUCGAGCCCGGGUAAGUGUUAAUAGUCUGCAUGCCGCCGGGCGCCAUGCCUGCAGGUCGACUCUAGAAAACAUG,binding signal,PUM1 PUF domain R5-RHS,5.74 log2 enrichment (interaction score)
same,binding signal,PUM1 PUF domain R5-KFS,5.06 log2 enrichment (interaction score)
GGCUAGAACUAGUGGAUCCCCCGGCGCCCGGCGGCUCGAGCCCGGGUAAGUGUGAAUAGUCUGCAUGCCGCCGGGCGCCAUGCCUGCAGGUCGACUCUAGAAAACAUG,binding signal,PUM1 PUF domain R5-RFQ,3.05 log2 enrichment (interaction score)
same,binding signal,PUM1 PUF domain R5-RHS,3.89 log2 enrichment (interaction score)
GGCUAGAACUAGUGGAUCCCCCGGCGCCCGGCGGCUCGAGCCCGGGUAAGUGUACAUAGUCUGCAUGCCGCCGGGCGCCAUGCCUGCAGGUCGACUCUAGAAAACAUG,binding signal,PUM1 PUF domain R4-CNV,2.79 log2 enrichment (interaction score)
GGCUAGAACUAGUGGAUCCCCCGGCGCCCGGCGGCUCGAGCCCGGGUAAGUGUAUAUAGUCUGCAUGCCGCCGGGCGCCAUGCCUGCAGGUCGACUCUAGAAAACAUG,binding signal,PUM1 PUF domain R4-CNV,3.21 log2 enrichment (interaction score)
GGCUAGAACUAGUGGAUCCCCCGGCGCCCGGCGGCUCGAGCCCGGGUAAGUGUCAAUAGUCUGCAUGCCGCCGGGCGCCAUGCCUGCAGGUCGACUCUAGAAAACAUG,binding signal,PUM1 PUF domain R5-RHS,5.1 log2 enrichment (interaction score)
same,binding signal,PUM1 PUF domain R5-KFS,5.16 log2 enrichment (interaction score)
GGCUAGAACUAGUGGAUCCCCCGGCGCCCGGCGGCUCGAGCCCGGGUAAGUGUAAUUAGUCUGCAUGCCGCCGGGCGCCAUGCCUGCAGGUCGACUCUAGAAAACAUG,binding signal,PUM1 PUF domain R3-GPD,3.07 log2 enrichment (interaction score)
same,binding signal,PUM1 PUF domain R3-SCR,3.35 log2 enrichment (interaction score)
GGCUAGAACUAGUGGAUCCCCCGGCGCCCGGCGGCUCGAGCCCGGGUAAGUGUAAGUAGUCUGCAUGCCGCCGGGCGCCAUGCCUGCAGGUCGACUCUAGAAAACAUG,binding signal,PUM1 PUF domain R3-VRA,1.39 log2 enrichment (interaction score)
same,binding signal,PUM1 PUF domain R3-SCR,3.4 log2 enrichment (interaction score)
GGCUAGAACUAGUGGAUCCCCCGGCGCCCGGCGGCUCGAGCCCGGGUAAGUGUAAAUAGUCUGCAUGCCGCCGGGCGCCAUGCCUGCAGGUCGACUCUAGAAAACAUG,binding signal,PUM1 PUF domain R3-GPD,1.39 log2 enrichment (interaction score)
same,binding signal,PUM1 PUF domain R6-MHR,5.76 log2 enrichment (interaction score)
same,binding signal,PUM1 PUF domain R5-RFQ,2.95 log2 enrichment (interaction score)
same,binding signal,PUM1 PUF domain R5-RHS,4.26 log2 enrichment (interaction score)
same,binding signal,PUM1 PUF domain R3-VRA,3.97 log2 enrichment (interaction score)
same,binding signal,PUM1 PUF domain R5-DHC,2.98 log2 enrichment (interaction score)
same,binding signal,PUM1 PUF domain R4-NRN,2.83 log2 enrichment (interaction score)
same,binding signal,PUM1 PUF domain R4-CNV,0.77 log2 enrichment (interaction score)
same,binding signal,PUM1 PUF domain R5-KFS,4.28 log2 enrichment (interaction score)
